From PubChem BioAssay (NCI)
About 83,000 compounds went through this panel and 20% of them were active in at least one assay; those are over-represented in the sample as a whole.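 Interpretation: 100, growth as untreated; towards 0, rising growth inhibition; 0, no net growth; 0 to -100, cell death. Compounds scoring below 10 were considered active.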 Activity calls are given as the source filed them.

How the values were obtained:
Experiment in all cases: NCI-60 one-dose screen, 48 h (100 = growth as untreated, 0 = no growth, -100 = all killed)
Conditions in all cases: 10 µM unless noted
HCT-15 colon = test system: HCT-15 colon
HT29 colon = test system: HT29 colon
SNB-75 CNS = test system: SNB-75 CNS
SNB-19 CNS = test system: SNB-19 CNS
U251 CNS = test system: U251 CNS
PC-3 prostate = test system: PC-3 prostate
SK-MEL-5 melanoma = test system: SK-MEL-5 melanoma
UACC-62 melanoma = test system: UACC-62 melanoma
LOX IMVI melanoma = test system: LOX IMVI melanoma
SK-MEL-28 melanoma = test system: SK-MEL-28 melanoma

Row | SMILES | growth (HCT-15 colon) | growth (HT29 colon) | growth (SNB-75 CNS) | growth (SNB-19 CNS) | growth (U251 CNS) | growth (PC-3 prostate) | growth (SK-MEL-5 melanoma) | growth (UACC-62 melanoma) | growth (LOX IMVI melanoma) | growth (SK-MEL-28 melanoma)
1 | COc1cc(C(=O)/C=C/c2ccc(N3CCN(C)CC3)cc2)cc(OC)c1OC | 92.5% (inactive) | 94.7% (inactive) | 82.2% (inactive) | 95.3% (inactive) | 99.5% (inactive) | 99.3% (inactive) | 103% (inactive) | 86.8% (inactive) | 90.4% (inactive) | 103% (inactive)
2 | CCCCn1sc(=O)n(Cc2ccc(CNC(=O)OCc3ccc4c(Br)cc(Br)c(O)c4n3)cc2)c1=O | 9.07% (active) | 96.4% (inactive) | 14.4% (inactive) | 37.4% (inactive) | 11.2% (inactive) | 18.9% (inactive) | -35.2% (active) | 37.6% (inactive) | 22.9% (inactive) | 67.4% (inactive)
3 | COC(=O)C1=C(C)NC(C)=C(C(=O)OCC(C)C)C1c1ccccc1[N+](=O)[O-] (stereo not given) | 41% (inactive) | 87.3% (inactive) | 68.6% (inactive) | 82.4% (inactive) | 68.8% (inactive) | 35.8% (inactive) | 38% (inactive) | 48.7% (inactive) | 42.4% (inactive) | 87.1% (inactive)
4 | NC(=O)c1ccc(NC(=O)c2oc3ccccc3c2-c2cnn(-c3ccccc3)c2)cc1 | 43.2% [50 µM] (inactive) | 2.07% [50 µM] (active) | -25.5% [50 µM] (active) | 2.3% [50 µM] (active) | -19.2% [50 µM] (active) | 6.29% [50 µM] (active) | 4.65% [50 µM] (active) | 45.3% [50 µM] (inactive) | -22.6% [50 µM] (active) | 25.6% [50 µM] (inactive)
5 | COc1ccc2nc(SCC(=O)Nc3ccccc3C)[nH]c2c1 | 99.8% (inactive) | 109% (inactive) | 82.5% (inactive) | 95% (inactive) | 93.5% (inactive) | 84.5% (inactive) | 95.7% (inactive) | 84.5% (inactive) | 95.6% (inactive) | 95.8% (inactive)
6 | COc1ccc(C2CC(c3ccc(Nc4nc(Nc5ccc(F)cc5)nc(Nc5ccc(F)cc5)n4)cc3)=NN2C(C)=O)cc1 (stereo not given) | 94.4% (inactive) | 100% (inactive) | 101% (inactive) | 85.2% (inactive) | 84.5% (inactive) | 68.8% (inactive) | 71.6% (inactive) | 103% (inactive) | 103% (inactive) | 110% (inactive)
7 | CC1(C)CCC(S(=O)(=O)c2ccc3c(c2)/C(=N\O)c2cc(S(=O)(=O)N4CCN(c5ccc(F)cc5O)CC4)ccc2-3)CC1 | -75.1% (active) | -88.7% (active) | -97.6% (active) | -72.7% (active) | -97.7% (active) | -64.2% (active) | -93.6% (active) | -69.7% (active) | -82.6% (active) | -72.2% (active)
8 | COc1cc(-c2cc(-c3ccc(Nc4ncnc5cc(Cl)ccc45)cc3)nc(N3CCN(C)CC3)n2)cc(OC)c1OC | 64.4% (inactive) | 81.7% (inactive) | 49.5% (inactive) | 102% (inactive) | 106% (inactive) | 82.2% (inactive) | 74.5% (inactive) | 97% (inactive) | 86.2% (inactive) | 86.6% (inactive)
9 | CCOC(=O)c1c(NC(=O)c2ccc(OC)cc2)sc2c(CN(C)C)c(O)ccc12 | 52.5% (inactive) | 13.9% (inactive) | 67.7% (inactive) | 89% (inactive) | 79.5% (inactive) | 78.9% (inactive) | 81.3% (inactive) | 95.7% (inactive) | 61.3% (inactive) | -30.4% (active)
10 | COc1ccc(Nc2ncccc2NC(=O)c2cn(Cc3cccc(Oc4ccccc4)c3)nn2)cc1OC | 67.7% (inactive) | 81.1% (inactive) | 76.2% (inactive) | 79.2% (inactive) | 74.5% (inactive) | 67.3% (inactive) | 45.1% (inactive) | 57.5% (inactive) | 67% (inactive) | 83.4% (inactive)
11 | N=C(N)c1ccc(-c2ccc(-c3ccc(Cl)cc3)o2)o1 | -78.1% (active) | -58.3% (active) | 69.8% (inactive) | -68.3% (active) | -95.5% (active) | 43.9% (inactive) | 76% (inactive) | -67.4% (active) | -73% (active) | 96.9% (inactive)
12 | C=C1C(=O)O[C@H]2[C@H]1CC/C(COC(=O)NCCCCCCCCNC(=O)OC/C1=C/CC[C@@]3(C)O[C@H]3[C@H]3OC(=O)C(=C)[C@@H]3CC1)=C\CC[C@@]1(C)O[C@@H]21 | -83.9% (active) | -67.1% (active) | -19.8% (active) | 6.51% (active) | -48.2% (active) | -64.3% (active) | -85.3% (active) | -70.8% (active) | -78.2% (active) | -75.3% (active)
13 | Cc1c2ccccc2nc2c1ccc1cccnc12 | 81.4% (inactive) | 70.9% (inactive) | 71.1% (inactive) | 88.8% (inactive) | 84.7% (inactive) | 65.1% (inactive) | 53% (inactive) | 94.6% (inactive) | 105% (inactive) | 113% (inactive)
14 | COc1cc(/C=N/Nc2ccccc2F)cc(OC)c1OC | 89.2% (inactive) | 93.6% (inactive) | 103% (inactive) | 98.3% (inactive) | 93.3% (inactive) | 88.7% (inactive) | 102% (inactive) | 65.7% (inactive) | 65.7% (inactive) | 110% (inactive)
15 | COc1cc(/C=C\c2cc(/C=C\c3ccc(O)c(OC)c3)n(C(=O)CNc3ccc(Cl)cc3)n2)ccc1O | 11.3% (inactive) | 15.8% (inactive) | 25.5% (inactive) | 45.6% (inactive) | 16.1% (inactive) | 33.9% (inactive) | 15.9% (inactive) | 10.9% (inactive) | 11.2% (inactive) | 49.5% (inactive)
16 | CC[C@H](CC[C@@H](C)[C@H]1CC[C@H]2[C@@H]3CC[C@@H]4CC(=O)/C(=C\c5ccncc5)C[C@]4(C)[C@H]3CC[C@]12C)C(C)C | 102% (inactive) | 103% (inactive) | 99.4% (inactive) | 99.2% (inactive) | 96.3% (inactive) | 92.6% (inactive) | 100% (inactive) | 94.5% (inactive) | 95.7% (inactive) | 107% (inactive)
17 | N=C(N)SCc1cccc2c(CSC(=N)N)cccc12 | 108% (inactive) | 108% (inactive) | 91.7% (inactive) | 93.5% (inactive) | 89.2% (inactive) | 97.4% (inactive) | 109% (inactive) | 96.6% (inactive) | 97.7% (inactive) | 109% (inactive)
18 | CCN1C(=O)N(CC)C2C1NN=c1s/c(=C3\C(=O)N(CCc4ccccc4)c4ccccc43)c(=O)n12 (stereo not given) | 10.7% (inactive) | 0.473% (active) | -4.86% (active) | 23.3% (inactive) | 14.5% (inactive) | 20.5% (inactive) | 7.69% (active) | 28.1% (inactive) | 10.9% (inactive) | 43.6% (inactive)
19 | C/C(=N\Nc1nc(C)cs1)c1cc2ccccc2o1 | 98.8% (inactive) | 103% (inactive) | 119% (inactive) | 96.4% (inactive) | 94% (inactive) | 70.2% (inactive) | 92% (inactive) | 85.5% (inactive) | 85.8% (inactive) | 110% (inactive)
20 | CS(=O)(=O)Nc1cncc(-c2ccc3ncnc(Nc4ccc(F)c(Cl)c4)c3c2)c1 | 51.1% (inactive) | 20.7% (inactive) | 33% (inactive) | 42.9% (inactive) | 8.79% (active) | 34.5% (inactive) | -50.1% (active) | 34.6% (inactive) | 28.3% (inactive) | 42.7% (inactive)
21 | COc1cc(/C=C2\CN(S(=O)(=O)c3ccc(C)cc3)C/C(=C\c3cc(CN4CCCCC4)c(O)c(OC)c3)C2=O)cc(CN2CCCCC2)c1O | -86.1% (active) | -66.5% (active) | -83.9% (active) | -57.7% (active) | -89.6% (active) | -39.9% (active) | -88.9% (active) | -63.5% (active) | -74.5% (active) | -85.8% (active)
22 | COc1ccc(Cl)cc1Nc1nc(C(F)(F)F)ccc1C(=O)N/N=C/c1ccccc1Cl | 0.947% (active) | 9.32% (active) | 50% (inactive) | 9.47% (active) | -25.8% (active) | 5.53% (active) | 3.59% (active) | 8.19% (active) | -13.6% (active) | 32.5% (inactive)
23 | NS(=O)(=O)c1ccc(N/C=C/C(=O)c2cc3ccccc3oc2=O)cc1 | 93.5% (inactive) | 108% (inactive) | 76.1% (inactive) | 103% (inactive) | 97.2% (inactive) | 93.7% (inactive) | 92.6% (inactive) | 93.7% (inactive) | 93% (inactive) | 111% (inactive)
